Results published in PubChem BioAssay (Tox21).
Inconclusive results are not listed. Where a call stands in place of a potency, no number is given. Active and inactive are the calls of the source. Unless noted, calls come from the whole dose curve; as a rule, active = well fitted curve in the direction sought with a large enough effect in the repeat runs; inconclusive = weak or mixed curves; inactive = no such curve, though single readings can be large; an effect the other way counts as inactive or inconclusive.

Key:
[1] = molecular target: Acetylcholinesterase (Homo sapiens) (UniProt P22303); test: Acetylcholinesterase (AChE) small molecule antagonists: enzyme-based qHTS assay (AID 1347397; calls by dose curve; note: nearly all actives have a fitted effect of over 55% in size); details: Potency: AChE enzyme activity inhibition
Chain of Acetylcholinesterase (Homo sapiens) (P22303 whole entry, looked up): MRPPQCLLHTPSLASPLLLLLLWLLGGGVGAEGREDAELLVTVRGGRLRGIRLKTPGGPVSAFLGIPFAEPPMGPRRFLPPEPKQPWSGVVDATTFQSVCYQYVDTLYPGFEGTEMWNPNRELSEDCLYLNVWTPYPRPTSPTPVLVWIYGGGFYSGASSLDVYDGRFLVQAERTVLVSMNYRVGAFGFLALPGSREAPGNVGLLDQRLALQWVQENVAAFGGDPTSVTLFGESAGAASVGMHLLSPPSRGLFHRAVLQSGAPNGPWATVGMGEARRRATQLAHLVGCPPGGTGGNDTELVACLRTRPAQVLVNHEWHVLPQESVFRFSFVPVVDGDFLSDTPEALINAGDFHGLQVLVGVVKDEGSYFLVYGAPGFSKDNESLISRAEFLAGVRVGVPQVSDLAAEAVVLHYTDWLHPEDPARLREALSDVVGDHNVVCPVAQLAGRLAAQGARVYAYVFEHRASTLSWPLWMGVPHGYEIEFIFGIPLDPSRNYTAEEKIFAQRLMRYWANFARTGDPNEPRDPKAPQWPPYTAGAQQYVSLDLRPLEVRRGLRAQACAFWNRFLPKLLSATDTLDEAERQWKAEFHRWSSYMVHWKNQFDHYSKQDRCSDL
Method in brief: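 Tox21 library chemicals are tested in qHTS format against recombinant human AChE. The enzyme, dispensed at 50 mU/mL, sits with compound for 30 min at room temperature. A DTNB–acetylthiocholine cocktail follows, and colour is read after 10 min.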

[2] = molecular target: Acetylcholinesterase (Homo sapiens) (UniProt P22303); test: Acetylcholinesterase (AChE) small molecule antagonists: fluorescence cell-based qHTS assay (AID 1347398; calls by dose curve; note: nearly all actives have a fitted effect of over 50% in size); details: Potency: AChE activity
Method in brief: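 Cellular AChE inhibition: SH-SY5Y cells treated with test chemical for 30 min at 37 C, then acetylthiocholine hydrolysis followed over 40 min at room temperature via thiocholine-reactive Thiolite Green fluorescence (490/520 nm).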

[3] = molecular target: Acetylcholinesterase (Homo sapiens) (UniProt P22303); test: Acetylcholinesterase (AChE) small molecule antagonists: enzyme-based qHTS assay with human liver microsomes (AID 1347399; calls by dose curve; note: nearly all actives have a fitted effect of over 60% in size); details: Potency: qHTS inhibition
Method in brief: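 Recombinant human AChE (50 mU/mL in the enzyme mix) and human liver microsomes (0.25 mg/mL final) were preincubated with compound and NADPH (0.25 mg/mL final) for 30 min at 37 C. Acetylthiocholine/DTNB was then added; thiocholine was read colorimetrically after 10 min at room temperature.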

[4] = molecular target: Cytochrome P450 2D6 (Homo sapiens) (UniProt P10635); test: Cytochrome P450 Family 2 Subfamily D Member 6 (CYP2D6) small molecule antagonists: luciferase reporter qHTS assay (AID 1671196); note: nearly all actives have a fitted effect of over 50% in size; note: potency is the fitted concentration of half-maximal effect
Chain of Cytochrome P450 2D6 (Homo sapiens) (P10635 whole entry, looked up): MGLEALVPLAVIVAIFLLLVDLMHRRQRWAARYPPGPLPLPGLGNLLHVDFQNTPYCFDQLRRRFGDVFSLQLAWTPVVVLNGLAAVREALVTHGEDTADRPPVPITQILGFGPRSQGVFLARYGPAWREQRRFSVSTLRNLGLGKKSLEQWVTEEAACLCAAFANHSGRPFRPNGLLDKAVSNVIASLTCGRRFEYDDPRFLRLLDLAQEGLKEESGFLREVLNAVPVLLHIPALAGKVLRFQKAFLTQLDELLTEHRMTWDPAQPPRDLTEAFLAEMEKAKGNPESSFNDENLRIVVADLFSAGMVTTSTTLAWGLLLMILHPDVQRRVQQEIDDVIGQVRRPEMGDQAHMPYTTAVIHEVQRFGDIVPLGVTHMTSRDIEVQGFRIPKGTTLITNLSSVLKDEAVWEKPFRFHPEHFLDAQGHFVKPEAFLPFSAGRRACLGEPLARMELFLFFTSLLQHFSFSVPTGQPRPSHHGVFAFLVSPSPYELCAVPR
Method in brief: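 Enzyme and proluciferin substrate were first combined with test chemical for 10 min at room temperature. Adding NADPH regeneration solution started a 1 h reaction, stopped with luciferin detection reagent and read by luminescence 20 min later.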

[5] = molecular target: Cytochrome P450 2C19 (Homo sapiens) (UniProt P33261); test: Cytochrome P450 Family 2 Subfamily C Member 19 (CYP2C19) small molecule antagonists: luciferase reporter qHTS assay (AID 1671197); note: nearly all actives have a fitted effect of over 65% in size; note: potency is the fitted concentration of half-maximal effect
Chain of Cytochrome P450 2C19 (Homo sapiens) (P33261 whole entry, looked up): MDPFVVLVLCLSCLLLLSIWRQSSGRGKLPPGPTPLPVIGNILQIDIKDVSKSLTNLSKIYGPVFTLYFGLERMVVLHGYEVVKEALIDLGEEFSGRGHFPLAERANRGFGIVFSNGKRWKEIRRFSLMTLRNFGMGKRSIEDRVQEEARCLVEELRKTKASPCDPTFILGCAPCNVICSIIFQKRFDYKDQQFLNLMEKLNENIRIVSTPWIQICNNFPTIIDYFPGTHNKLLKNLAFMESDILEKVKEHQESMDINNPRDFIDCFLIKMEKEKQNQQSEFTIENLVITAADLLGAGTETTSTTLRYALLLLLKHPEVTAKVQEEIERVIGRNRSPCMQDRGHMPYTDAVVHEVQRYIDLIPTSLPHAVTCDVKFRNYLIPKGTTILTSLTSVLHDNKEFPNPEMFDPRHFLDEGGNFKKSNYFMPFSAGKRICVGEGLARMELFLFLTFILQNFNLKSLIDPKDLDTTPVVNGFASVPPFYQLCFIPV
Method in brief: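 Light output is proportional to CYP2C19 activity: proluciferin substrate is converted to luciferin, then detected by a luciferin detection reagent that also stops the 1 h, 37C NADPH-driven reaction. Ketoconazole serves as positive control.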

[6] = molecular target: Cytochrome P450 2C9 (Homo sapiens) (UniProt P11712); test: Cytochrome P450 Family 2 Subfamily C Member 9 (CYP2C9) small molecule antagonists: luciferase reporter qHTS assay (AID 1671198); note: nearly all actives have a fitted effect of over 50% in size; note: potency is the fitted concentration of half-maximal effect
Chain of Cytochrome P450 2C9 (Homo sapiens) (P11712 whole entry, looked up): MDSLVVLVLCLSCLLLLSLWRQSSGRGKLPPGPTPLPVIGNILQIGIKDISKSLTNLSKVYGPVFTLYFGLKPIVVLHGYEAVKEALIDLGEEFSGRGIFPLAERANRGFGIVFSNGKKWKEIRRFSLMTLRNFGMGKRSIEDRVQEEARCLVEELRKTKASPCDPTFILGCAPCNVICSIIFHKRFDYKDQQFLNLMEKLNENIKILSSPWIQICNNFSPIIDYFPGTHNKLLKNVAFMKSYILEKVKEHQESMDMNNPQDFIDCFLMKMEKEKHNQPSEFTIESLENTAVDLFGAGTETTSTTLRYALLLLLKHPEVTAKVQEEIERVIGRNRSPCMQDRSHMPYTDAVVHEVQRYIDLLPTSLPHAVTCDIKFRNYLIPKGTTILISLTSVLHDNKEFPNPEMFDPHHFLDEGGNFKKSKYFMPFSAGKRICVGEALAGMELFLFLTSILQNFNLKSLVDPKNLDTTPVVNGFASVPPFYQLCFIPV
Method in brief: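 CYP2C9 activity was measured with a P450-Glo proluciferin substrate. Enzyme–substrate mix was held with compound for 10 min at room temperature, then NADPH regeneration solution was added for 1 h at 37C. Luciferin product was read as luminescence.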

[7] = molecular target: Voltage-gated inwardly rectifying potassium channel KCNH2 (Homo sapiens) (UniProt Q12809); test: Human Ether-a-go-go-Related Gene (hERG) channel small molecule antagonists: fluorescence cell-based qHTS assay (AID 1671200); note: nearly all actives have a fitted effect of over 50% in size; note: potency is the fitted concentration of half-maximal effect
Chain of Voltage-gated inwardly rectifying potassium channel KCNH2 (Homo sapiens) (Q12809 whole entry, looked up): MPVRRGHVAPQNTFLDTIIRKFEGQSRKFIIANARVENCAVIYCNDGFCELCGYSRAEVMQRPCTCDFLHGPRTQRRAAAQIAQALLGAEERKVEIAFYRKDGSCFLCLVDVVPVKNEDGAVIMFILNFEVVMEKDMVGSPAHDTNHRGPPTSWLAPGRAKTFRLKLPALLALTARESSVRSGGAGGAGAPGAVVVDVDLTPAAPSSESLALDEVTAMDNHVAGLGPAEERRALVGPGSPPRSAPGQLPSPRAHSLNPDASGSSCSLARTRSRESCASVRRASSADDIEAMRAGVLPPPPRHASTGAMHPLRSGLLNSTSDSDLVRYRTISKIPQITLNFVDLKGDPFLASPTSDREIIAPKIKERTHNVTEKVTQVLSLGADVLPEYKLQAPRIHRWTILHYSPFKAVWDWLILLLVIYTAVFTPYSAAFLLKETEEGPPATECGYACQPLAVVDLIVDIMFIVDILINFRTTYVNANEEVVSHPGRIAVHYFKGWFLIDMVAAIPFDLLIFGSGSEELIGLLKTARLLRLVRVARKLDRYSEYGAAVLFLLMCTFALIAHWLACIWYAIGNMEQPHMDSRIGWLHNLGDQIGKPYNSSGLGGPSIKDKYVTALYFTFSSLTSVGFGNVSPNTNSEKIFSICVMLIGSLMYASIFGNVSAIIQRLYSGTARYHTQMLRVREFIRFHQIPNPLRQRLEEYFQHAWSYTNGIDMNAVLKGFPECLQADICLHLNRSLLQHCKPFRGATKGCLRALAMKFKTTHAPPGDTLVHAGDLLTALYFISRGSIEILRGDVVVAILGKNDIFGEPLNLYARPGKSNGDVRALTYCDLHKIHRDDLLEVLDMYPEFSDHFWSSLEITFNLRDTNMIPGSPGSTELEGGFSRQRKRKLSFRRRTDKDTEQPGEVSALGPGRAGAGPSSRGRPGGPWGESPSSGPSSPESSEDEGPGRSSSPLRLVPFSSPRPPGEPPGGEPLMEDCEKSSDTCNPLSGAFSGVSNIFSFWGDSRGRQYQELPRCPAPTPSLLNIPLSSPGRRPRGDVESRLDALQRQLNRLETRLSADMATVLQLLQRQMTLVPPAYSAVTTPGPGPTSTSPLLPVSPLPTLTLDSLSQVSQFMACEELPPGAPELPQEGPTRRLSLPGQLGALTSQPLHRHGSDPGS
Method in brief: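 U2OS cells expressing the channel were plated at 1000 cells/well, incubated overnight at 37 C, then loaded with FluxOR II thallium-sensitive dye for 1 h at room temperature in the dark, with a further 10 min at room temperature before stimulation.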

[8] = molecular target: Cytochrome P450 3A4 (Homo sapiens) (UniProt P08684); test: Cytochrome P450 Family 3 Subfamily A Member 4 (CYP3A4) small molecule antagonists: luciferase reporter qHTS assay (AID 1671201); note: nearly all actives have a fitted effect of over 50% in size; note: potency is the fitted concentration of half-maximal effect
Chain of Cytochrome P450 3A4 (Homo sapiens) (P08684 whole entry, looked up): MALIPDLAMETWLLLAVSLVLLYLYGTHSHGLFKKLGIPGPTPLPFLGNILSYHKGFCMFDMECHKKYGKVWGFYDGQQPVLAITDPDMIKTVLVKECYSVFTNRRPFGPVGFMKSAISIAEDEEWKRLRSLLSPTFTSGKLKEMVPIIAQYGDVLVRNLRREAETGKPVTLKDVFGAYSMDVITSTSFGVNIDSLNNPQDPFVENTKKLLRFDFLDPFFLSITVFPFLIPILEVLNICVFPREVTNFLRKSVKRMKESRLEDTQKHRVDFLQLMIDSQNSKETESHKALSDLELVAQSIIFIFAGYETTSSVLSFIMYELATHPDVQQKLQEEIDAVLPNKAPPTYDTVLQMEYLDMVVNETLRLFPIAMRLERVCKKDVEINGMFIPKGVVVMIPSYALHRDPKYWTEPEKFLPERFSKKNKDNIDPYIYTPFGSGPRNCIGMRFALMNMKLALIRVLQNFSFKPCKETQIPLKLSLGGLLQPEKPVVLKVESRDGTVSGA
Method in brief: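 P450-Glo CYP3A4 system with proluciferin substrate; compounds preincubated 10 min RT with enzyme-substrate mix, then NADPH regeneration added for 1 h RT. Detection reagent 20 min, luminescence read as relative luminescence units.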

[9] = molecular target: Cytochrome P450 1A2 (Homo sapiens) (UniProt P05177); test: Cytochrome P450 Family 1 Subfamily A Member 2 (CYP1A2) small molecule antagonists: luciferase reporter qHTS assay (AID 1671199); note: nearly all actives have a fitted effect of over 50% in size; note: potency is the fitted concentration of half-maximal effect
Chain of Cytochrome P450 1A2 (Homo sapiens) (P05177 whole entry, looked up): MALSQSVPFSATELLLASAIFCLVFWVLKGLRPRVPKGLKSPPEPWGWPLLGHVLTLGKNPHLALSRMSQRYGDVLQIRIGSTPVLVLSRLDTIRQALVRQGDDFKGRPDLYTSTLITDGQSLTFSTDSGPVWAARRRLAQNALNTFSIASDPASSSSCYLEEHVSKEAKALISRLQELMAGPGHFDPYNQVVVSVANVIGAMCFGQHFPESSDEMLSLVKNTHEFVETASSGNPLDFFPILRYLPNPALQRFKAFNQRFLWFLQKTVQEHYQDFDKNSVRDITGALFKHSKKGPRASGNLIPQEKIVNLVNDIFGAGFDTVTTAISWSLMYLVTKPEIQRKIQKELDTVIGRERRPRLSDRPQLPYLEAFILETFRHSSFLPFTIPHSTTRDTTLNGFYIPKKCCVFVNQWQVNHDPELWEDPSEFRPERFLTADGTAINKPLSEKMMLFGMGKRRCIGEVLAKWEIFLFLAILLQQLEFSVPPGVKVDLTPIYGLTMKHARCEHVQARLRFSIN
Method in brief: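 Compounds were incubated with CYP1A2 and a luminogenic proluciferin substrate for 10 min at room temperature before the reaction was started with NADPH regeneration solution. After 1 h, detection reagent was added and light output, proportional to CYP activity, was recorded.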

Compound	Potency [1]	Potency [2]	Potency [3]	Potency [4]	Potency [5]	Potency [6]	Potency [7]	Potency [8]	Potency [9]
CC1CCC(=O)O1 (stereo not drawn)	inactive	inactive	inactive	inactive	inactive	inactive	inactive	inactive	
CCOC(=O)CP(=O)(OCC)OCC	inactive	inactive	inactive	inactive	inactive	inactive		inactive	inactive
CC(=O)C(Cl)Cl	inactive	inactive	inactive	inactive	inactive	inactive		inactive	inactive
N#Cc1ccncc1	inactive	inactive	inactive	inactive	inactive	inactive	inactive	inactive	inactive
O=S(=O)(O)C(F)(F)C(F)(F)C(F)(F)C(F)(F)C(F)(F)C(F)(F)F	inactive	inactive	inactive	inactive	79.6 µM (active)	1.12 µM (active)	inactive	inactive	inactive
c1ccc(N2CCNCC2)cc1	inactive	inactive	inactive	inactive	inactive	inactive	inactive	inactive	
O=[N+]([O-])c1ccc2c3c(cccc13)CC2	inactive	inactive	inactive	inactive	35.6 µM (active)	inactive	inactive		2.24 µM (active)
COP(=S)(OC)Oc1c(Cl)cc(C)cc1Cl	inactive	inactive	inactive	inactive	7.1 µM (active)	8.94 µM (active)	inactive	5.03 µM (active)	8.94 µM (active)
C=C(C)[C@@H]1CC=C(C=O)CC1	inactive	inactive	inactive	inactive	63.3 µM (active)	71 µM (active)	inactive	35.6 µM (active)	inactive
N#CCCC#N	inactive	inactive	inactive	inactive	inactive	inactive	inactive	inactive	inactive
CCNc1nc(NC(C)C)nc(OC)n1	inactive	inactive	inactive	inactive	25.2 µM (active)	inactive	inactive		25.2 µM (active)
O=C1OC(CCN2CCCCC2)OC1(c1ccccc1)c1ccccc1 (stereo not drawn)	inactive	inactive	inactive	0.871 µM (active)	38.9 µM (active)	15.5 µM (active)	0.848 µM (active)		
ClC(Cl)Br	inactive	inactive	inactive	inactive	inactive	inactive		inactive	inactive
CC(=O)[C@H]1CC[C@H]2[C@@H]3CC[C@H]4C[C@H](O)CC[C@]4(C)[C@H]3C(=O)C[C@]12C	inactive	inactive	inactive						
CCOC(=O)C(c1c(O)c2ccccc2oc1=O)c1c(O)c2ccccc2oc1=O	inactive	inactive	inactive	inactive	inactive	2.75 µM (active)	inactive	inactive	27.5 µM (active)
COCC(=O)N(c1c(C)cccc1C)N1CCOC1=O	inactive	inactive	inactive	inactive	79.6 µM (active)	inactive	inactive	inactive	inactive
ClC(Cl)C(Cl)Cl	inactive	inactive	inactive	inactive	inactive	inactive	inactive	inactive	
COc1cc(OC)nc(Oc2cccc(Oc3nc(OC)cc(OC)n3)c2C(=O)O)n1	inactive	inactive	inactive	inactive	inactive	inactive	inactive	inactive	inactive
O=C(Nc1ccccc1)c1ccccc1I	inactive	inactive	inactive	35.6 µM (active)	22.4 µM (active)	39.9 µM (active)	inactive	15.9 µM (active)	20 µM (active)
CN1CCC(O)(c2ccc(F)cc2)C(C(=O)c2ccc(F)cc2)C1 (stereo not drawn)	inactive	inactive	inactive	17.4 µM (active)	inactive	inactive			inactive
CC(=O)CC(c1ccc(Cl)cc1)c1c(O)c2ccccc2oc1=O (stereo not drawn)	inactive	inactive	inactive	inactive	inactive	11.8 µM (active)	inactive	inactive	inactive
O=NN1CCN(N=O)CC1	inactive	inactive	inactive	inactive	inactive	inactive	inactive	inactive	inactive
O=[N+]([O-])c1cc(Cl)c(Cl)c(Cl)c1	inactive	inactive	inactive	inactive	inactive	inactive	inactive	inactive	11.1 µM (active)
Nc1ccccc1Cl	inactive	inactive	inactive	6.87 µM (active)	inactive	inactive	inactive	inactive	
O=C(Oc1ccc(Br)cc1)N1CCN2CCC1CC2	inactive	inactive	inactive	inactive	inactive	inactive		inactive	inactive

Compound	Potency [1]	Potency [2]	Potency [3]	Potency [4]	Potency [5]	Potency [6]	Potency [7]	Potency [8]	Potency [9]
Cc1cccc(C#N)c1	inactive	inactive	inactive	inactive	inactive	inactive	inactive	inactive	
O=CNC(N1CCN(C(NC=O)C(Cl)(Cl)Cl)CC1)C(Cl)(Cl)Cl (stereo not drawn)	inactive	inactive	inactive	31.7 µM (active)	7.96 µM (active)	35.6 µM (active)		7.96 µM (active)	inactive
CC1(C(=O)Nc2ccc(O)c(Cl)c2Cl)CCCCC1	inactive	inactive	inactive	71 µM (active)	11.2 µM (active)	35.6 µM (active)	inactive		
CNC(=O)Oc1c(C(C)(C)C)cc(C)cc1C(C)(C)C	inactive	inactive	inactive	inactive	2.83 µM (active)	6.33 µM (active)		2.83 µM (active)	inactive
NC1=NC(=O)C(c2ccccc2)O1 (stereo not drawn)	inactive	inactive	inactive	inactive	inactive	inactive	inactive	inactive	inactive
CCC/C(=N\OCC)C1=C(O)CC(CC(C)SCC)CC1=O (stereo not drawn)	inactive	inactive	inactive	11.3 µM (active)	8.99 µM (active)	31.9 µM (active)	inactive	inactive	35.8 µM (active)
CNCC(=O)c1ccc(O)c(O)c1	inactive	inactive	inactive	inactive	inactive	inactive	inactive	inactive	inactive
c1coc(-c2nc3ccccc3[nH]2)c1	inactive	inactive	inactive	44.8 µM (active)	28.3 µM (active)	inactive	inactive	inactive	7.96 µM (active)
ClC(Cl)(Cl)C(Cl)(Cl)Cl	inactive	inactive	inactive	inactive	inactive	inactive	inactive	inactive	inactive
COc1cc(OC)nc(NC(=O)NS(=O)(=O)c2ncccc2C(=O)N(C)C)n1	inactive	inactive	inactive	inactive	inactive	inactive	inactive	inactive	
CC(C1CC1)C(O)(Cn1cncn1)c1ccc(Cl)cc1 (stereo not drawn)	inactive	inactive	inactive	35.4 µM (active)	0.354 µM (active)	0.126 µM (active)	inactive	0.888 µM (active)	
COc1cccc(C(=O)NN(C(=O)c2cc(C)cc(C)c2)C(C)(C)C)c1C	inactive	inactive	inactive	39.9 µM (active)	3.56 µM (active)	17.8 µM (active)	inactive	0.71 µM (active)	inactive
COC(=O)COc1ccc(Cl)cc1Cl	inactive	inactive	inactive	inactive		inactive	inactive	inactive	12.6 µM (active)
CC(COc1ccc(Oc2ccccc2)cc1)Oc1ccccn1 (stereo not drawn)	inactive	inactive	inactive	inactive	10 µM (active)			inactive	15.9 µM (active)
[O]=[Cd]	inactive	inactive	inactive	inactive	inactive		inactive	inactive	inactive
COC(=O)C(C)Oc1ccc(Oc2ccc(Cl)cc2Cl)cc1 (stereo not drawn)	inactive	inactive	inactive	inactive	5.64 µM (active)		38.9 µM (active)	inactive	
CCN(CC)CCOC(=O)C(C)(c1ccccc1)c1ccccc1	inactive	inactive	inactive	1.55 µM (active)		12.3 µM (active)			inactive
CCS(=O)(=O)CCSP(=O)(OC)OC	inactive	inactive	inactive	inactive	inactive		inactive	inactive	inactive
CCC(=O)c1ccccc1	inactive	inactive	inactive	inactive		inactive	inactive	inactive	inactive
O=C(O)c1cccc(Cl)c1	inactive	inactive	inactive	inactive	inactive		inactive	inactive	40 µM (active)
CCCSC(=O)Cl	inactive	inactive	inactive	inactive		inactive	inactive	inactive	inactive
COC(=O)c1ccccc1S(=O)(=O)NC(=O)Nc1nc(C)cc(C)n1	inactive	inactive	inactive	inactive		inactive	inactive	inactive	inactive
CCc1cc2c(s1)-n1c(C)nnc1CN=C2c1ccccc1Cl	inactive	inactive	inactive	inactive		inactive	inactive	inactive	inactive
CC(C=O)Cc1ccc2c(c1)OCO2 (stereo not drawn)	inactive	inactive	inactive	63.3 µM (active)	20 µM (active)		inactive	11.2 µM (active)	6.33 µM (active)
